# Reference: PubChem BioAssay (EPA / NIEHS)
# “And” between values parts separate entries of the source, which are not always exact repeats. Equal values may be shown once. The source holds several records for some structures; these can differ, active in one and inactive in another. The source made the active and inactive calls. The calls were made as follows: active = hit-call score of the fitted dose curve at least 0.9, where 1 is the maximum; inactive = score below 0.9.
# How the values were obtained:
# [1] = ATG_ISRE_CIS: Attagene CIS-FACTORIAL HepG2 Assay for human Interferon Regulatory Factor 1 (IRF1) binding to an Interferon-Stimulated Response Element (ISRE) (AID 2282948); conditions: HepG2 ISRE cis-reporter (Attagene), mRNA transcription readout; actives raise or lower the signal
# Procedure, shortened: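 Transiently transfected HepG2 cells carrying cis-element reporter units, dosed 24 hours. Reporter mRNA quantified by RT-PCR, fluorescent primer extension, HpaI digestion and capillary electrophoresis. Bidirectional fitting relative to DMSO.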
# [2] = ATG_M_32_CIS: Attagene CIS-FACTORIAL HepG2 Assay for M32 Transcription Factor (Internal Marker) (AID 2282949); conditions: HepG2 Attagene cis-factorial M32 reporter, mRNA; actives raise or lower the signal;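 also: background control marker of the multiplexed CIS panel rather than a real target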
# Procedure, shortened: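 Internal background marker read-out: RT-PCR/capillary electrophoresis fluorescence of reporter transcripts from transiently transfected HepG2 cells after 24 h chemical exposure. Activity fitted bidirectionally relative to DMSO negative control.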
# [3] = ATG_M_06_CIS: Attagene CIS-FACTORIAL HepG2 Assay for M06 Transcription Factor (Internal Marker) (AID 2282950); conditions: HepG2 Attagene CIS-FACTORIAL M06 internal marker reporter; actives raise or lower the signal
# Procedure, shortened: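 Fluorescence-labelled RT-PCR products from cis-promoter reporter units, cut with HpaI and resolved by capillary electrophoresis, give the signal. Cells are human HepG2, dosed for 24 h. Serves as background control, fitted relative to DMSO.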
# [4] = target: Hypoxia-inducible factor 1-alpha (Homo sapiens) (UniProt Q16665); experiment: ATG_HIF1a_CIS: Attagene CIS-FACTORIAL HepG2 Assay for human Hypoxia Inducible Factor 1 (HIF1A) (AID 2282951); conditions: HepG2 Attagene cis-factorial HIF1a reporter transcription; actives raise or lower the signal
# Procedure, shortened: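 Fluorescence intensity of capillary-separated, 6-FAM-labelled reporter amplicons gives mRNA induction in HepG2 cells carrying transfected cis-promoter reporter units; cells exposed 24 h, responses fitted up or down from DMSO.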
# [5] = target: Hepatocyte nuclear factor 6 (Homo sapiens) (UniProt Q9UBC0); experiment: ATG_HNF6_CIS: Attagene CIS-FACTORIAL HepG2 Assay for human Hepatocyte Nuclear Factor 6 (HNF6) (AID 2282952); conditions: HepG2 Attagene cis-factorial HNF6 reporter transcription; actives raise or lower the signal
# Procedure, shortened: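 Reporter mRNA induction or loss in HepG2 after 24 h exposure; transient cis-MRTU transfection; fragments quantified by capillary electrophoresis; bidirectional analysis, DMSO as negative control.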
# [6] = target: Heat shock factor protein 1 (Homo sapiens) (UniProt Q00613); experiment: ATG_HSE_CIS: Attagene CIS-FACTORIAL HepG2 Assay for human Heat Shock Transcription Factor 1 (HSE) (AID 2282953); conditions: HepG2 HSE cis-reporter, Attagene RNA transcription; actives raise or lower the signal
# Procedure, shortened: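 After a 24 h incubation with test chemical, transfected HepG2 cells were harvested for RNA; reporter transcripts were measured by RT-PCR and capillary electrophoresis. Values reflect gain or loss of signal relative to DMSO.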
# [7] = ATG_MRE_CIS: Attagene CIS-FACTORIAL HepG2 Assay for human Metal Responsive Element (MRE) (AID 2282954); conditions: HepG2 MRE cis-reporter transcription, Attagene multiplex; actives raise or lower the signal
# Procedure, shortened: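 Fluorescent reporter fragments separated by capillary electrophoresis give mRNA induction for the MRE unit after 24 h treatment of transfected HepG2 cells. Endogenous transcription-factor activity is read; DMSO serves as negative control and baseline.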
# [8] = ATG_PBREM_CIS: Attagene CIS-FACTORIAL HepG2 Assay for human Phenobarbital-responsive Enhancer Module (PBREM) (AID 2282955); conditions: HepG2 PBREM cis-reporter, Attagene multiplexed transcription; actives raise or lower the signal
# Procedure, shortened: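 Cells were transfected with cis-element reporter units and treated for 24 h, after which RNA was extracted and reporter transcripts measured by RT-PCR and capillary electrophoresis.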
# [9] = target: Paired box protein Pax-6 (Homo sapiens) (UniProt P26367); experiment: ATG_Pax6_CIS: Attagene CIS-FACTORIAL HepG2 Assay for human Paired Box 6 (PAX6) (AID 2282956); conditions: HepG2 CIS-FACTORIAL PAX6 reporter transcription, RNA readout; actives raise or lower the signal
# Procedure, shortened: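 HepG2 cells transiently transfected with cis-promoter-driven multiplexed reporter units sensing endogenous transcription factor activity; 24 h chemical exposure. Reporter mRNA quantified by RT-PCR, 6-FAM labelling, HpaI digestion and capillary electrophoresis; bidirectional fit versus DMSO baseline.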
# [10] = ATG_GRE_CIS: Attagene CIS-FACTORIAL HepG2 Assay for human Glucocorticoid Response Elements (GRE) (AID 2282947); conditions: HepG2 GRE cis-reporter, Attagene multiplex mRNA; AC50: actives raise or lower the signal unless noted; outcome: actives raise or lower the signal unless noted
# Procedure, shortened: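 Endogenous transcription factor activity is read through cis-element reporter constructs transiently transfected into HepG2 cells. After 24 h treatment, labelled RT-PCR products are resolved by capillary electrophoresis; DMSO sets baseline for bidirectional curve fitting.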
# Heat shock factor protein 1 (Homo sapiens), sequence (Q00613 whole entry, looked up): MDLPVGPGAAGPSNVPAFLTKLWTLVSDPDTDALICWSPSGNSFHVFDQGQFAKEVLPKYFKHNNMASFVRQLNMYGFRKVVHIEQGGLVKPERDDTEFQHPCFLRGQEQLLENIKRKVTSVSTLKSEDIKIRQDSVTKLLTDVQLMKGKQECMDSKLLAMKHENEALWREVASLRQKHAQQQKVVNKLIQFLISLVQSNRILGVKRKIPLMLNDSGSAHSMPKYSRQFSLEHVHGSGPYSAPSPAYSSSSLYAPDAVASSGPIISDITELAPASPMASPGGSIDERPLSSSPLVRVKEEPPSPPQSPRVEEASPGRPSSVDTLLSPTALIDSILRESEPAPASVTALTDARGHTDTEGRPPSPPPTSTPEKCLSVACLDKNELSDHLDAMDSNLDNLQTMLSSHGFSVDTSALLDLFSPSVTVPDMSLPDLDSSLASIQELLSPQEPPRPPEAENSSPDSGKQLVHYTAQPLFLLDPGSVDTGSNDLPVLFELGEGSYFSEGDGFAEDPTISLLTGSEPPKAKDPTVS
# Hypoxia-inducible factor 1-alpha (Homo sapiens), sequence (Q16665 whole entry, looked up): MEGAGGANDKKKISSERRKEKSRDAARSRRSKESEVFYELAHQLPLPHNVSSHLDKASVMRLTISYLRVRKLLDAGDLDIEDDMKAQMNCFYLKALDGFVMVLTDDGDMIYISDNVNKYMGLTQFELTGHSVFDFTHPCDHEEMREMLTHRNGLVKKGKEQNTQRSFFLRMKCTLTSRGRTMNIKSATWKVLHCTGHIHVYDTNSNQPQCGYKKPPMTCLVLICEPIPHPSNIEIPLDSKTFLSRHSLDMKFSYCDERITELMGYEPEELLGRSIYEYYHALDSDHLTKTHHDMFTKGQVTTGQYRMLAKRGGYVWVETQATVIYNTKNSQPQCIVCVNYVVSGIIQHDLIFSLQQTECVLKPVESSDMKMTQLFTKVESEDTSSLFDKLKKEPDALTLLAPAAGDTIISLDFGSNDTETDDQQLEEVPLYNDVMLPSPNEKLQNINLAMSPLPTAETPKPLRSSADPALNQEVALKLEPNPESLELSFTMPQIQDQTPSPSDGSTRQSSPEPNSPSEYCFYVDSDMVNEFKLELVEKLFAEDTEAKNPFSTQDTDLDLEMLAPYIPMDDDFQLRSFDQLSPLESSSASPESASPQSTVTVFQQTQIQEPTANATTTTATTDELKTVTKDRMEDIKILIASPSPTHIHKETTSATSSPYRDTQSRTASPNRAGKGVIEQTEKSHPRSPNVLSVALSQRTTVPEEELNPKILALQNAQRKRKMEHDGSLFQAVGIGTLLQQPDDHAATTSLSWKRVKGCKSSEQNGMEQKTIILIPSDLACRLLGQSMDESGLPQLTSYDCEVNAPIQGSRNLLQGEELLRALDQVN
# Hepatocyte nuclear factor 6 (Homo sapiens), sequence (Q9UBC0 whole entry, looked up, the tested form may be a part): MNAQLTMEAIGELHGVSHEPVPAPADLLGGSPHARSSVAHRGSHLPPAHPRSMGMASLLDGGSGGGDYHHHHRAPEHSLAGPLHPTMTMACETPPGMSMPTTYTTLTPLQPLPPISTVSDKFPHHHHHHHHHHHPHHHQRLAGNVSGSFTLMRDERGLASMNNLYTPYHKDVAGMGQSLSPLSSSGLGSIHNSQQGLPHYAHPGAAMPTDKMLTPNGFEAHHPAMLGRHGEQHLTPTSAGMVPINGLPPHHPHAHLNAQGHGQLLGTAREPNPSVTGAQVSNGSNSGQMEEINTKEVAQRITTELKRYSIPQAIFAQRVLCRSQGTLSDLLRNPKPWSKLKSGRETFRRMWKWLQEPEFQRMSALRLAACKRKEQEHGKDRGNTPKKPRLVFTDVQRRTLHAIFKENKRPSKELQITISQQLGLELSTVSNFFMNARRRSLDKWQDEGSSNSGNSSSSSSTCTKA
# Paired box protein Pax-6 (Homo sapiens), sequence (P26367 whole entry, looked up): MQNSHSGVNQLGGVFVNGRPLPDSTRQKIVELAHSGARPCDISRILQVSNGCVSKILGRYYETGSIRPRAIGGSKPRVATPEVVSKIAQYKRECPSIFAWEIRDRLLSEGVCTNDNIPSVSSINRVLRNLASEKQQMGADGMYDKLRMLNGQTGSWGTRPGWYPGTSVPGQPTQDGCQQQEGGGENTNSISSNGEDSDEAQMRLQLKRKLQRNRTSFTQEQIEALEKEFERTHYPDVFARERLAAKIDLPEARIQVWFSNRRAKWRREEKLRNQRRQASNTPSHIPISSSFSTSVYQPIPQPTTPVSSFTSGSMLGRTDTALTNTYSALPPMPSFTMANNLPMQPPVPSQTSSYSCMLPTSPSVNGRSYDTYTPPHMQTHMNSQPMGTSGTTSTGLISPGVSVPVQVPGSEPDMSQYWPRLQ
structure (smiles),measurement,setting,value
c1cc2cccc3c4cccc5cccc(c(c1)c23)c54,outcome,[1],inactive
same,outcome,[2],inactive
same,outcome,[3],inactive
same,outcome,[4],inactive
same,outcome,[5],inactive
same,outcome,[6],inactive
same,outcome,[7],inactive
same,outcome,[8],inactive
same,outcome,[9],inactive
O=C1c2ccc(O)c(O)c2C(=O)c2c(O)ccc(O)c21,outcome,[1],inactive
same,outcome,[2],inactive
same,outcome,[3],inactive
same,AC50,[4],12.6 µM (active)
same,outcome,[5],inactive
same,outcome,[6],inactive
same,outcome,[7],inactive
same,outcome,[8],inactive
same,outcome,[9],inactive
O=C(O)CN(CCCN(CC(=O)O)CC(=O)O)CC(=O)O,outcome,[1],inactive
same,outcome,[2],inactive
same,outcome,[3],inactive
same,outcome,[4],inactive
same,outcome,[5],inactive
same,outcome,[6],inactive
same,outcome,[7],inactive
same,outcome,[8],inactive
same,outcome,[9],inactive
CN(C)CCOC(c1ccccc1)c1ccccc1,outcome,[10],inactive
same,AC50,[1],100 µM (active)
same,outcome,[2],inactive
same,outcome,[3],inactive
same,outcome,[6],inactive
same,outcome,[7],inactive
same,outcome,[9],inactive
Cc1ccc(C)c(S(=O)(=O)O)c1,outcome,[1],inactive
same,outcome,[2],inactive
same,outcome,[3],inactive
same,outcome,[4],inactive
same,outcome,[5],inactive
same,outcome,[6],inactive
same,outcome,[7],inactive
same,outcome,[8],inactive
same,outcome,[9],inactive
CCCCCCOC(=O)c1ccc(O)cc1,outcome,[1],inactive
same,outcome,[2],inactive
same,outcome,[3],inactive
same,outcome,[4],inactive
same,AC50,[5],52.7 µM (active)
same,AC50,[8],29.8 µM (active)
same,AC50,[9],53.7 µM (active)
CC=O,outcome,[1],inactive
same,outcome,[2],inactive
same,outcome,[3],inactive
same,outcome,[4],inactive
same,outcome,[7],inactive
same,outcome,[8],inactive
same,outcome,[9],inactive
CCCCC(CC)C(=O)OCCOCCOCCOCCOC(=O)C(CC)CCCC (stereo not drawn),outcome,[1],inactive
same,outcome,[2],inactive
same,outcome,[3],inactive
same,outcome,[4],inactive
same,outcome,[6],inactive
same,outcome,[7],inactive
same,AC50,[8],27.6 µM (active)
same,outcome,[9],inactive
O=C(CCCN1CCC(O)(c2ccc(Cl)cc2)CC1)c1ccc(F)cc1,outcome,[1],inactive
same,AC50,[2],62.4 µM (active)
same,outcome,[3],inactive
same,AC50,[7],33.4 µM (active)
same,AC50,[9],51.2 µM (active)
CCCCN(C)C,outcome,[1],inactive
same,outcome,[2],inactive
same,outcome,[3],inactive
same,outcome,[4],inactive
same,outcome,[5],inactive
same,outcome,[6],inactive
same,outcome,[7],inactive
same,outcome,[8],inactive
same,outcome,[9],inactive
c1cnc2c(c1)ccc1cccnc12,AC50,[1],7.67 µM (active) and 7.15 µM (active)
same,outcome,[2],inactive
same,outcome,[3],inactive
same,outcome,[5],inactive
same,AC50,[6],144 µM (active)
same,outcome,[6],inactive
same,outcome,[7],inactive
same,AC50,[8],100 µM (active)
same,outcome,[8],inactive
same,outcome,[9],inactive
C=CC(=O)OCCC(F)(F)C(F)(F)C(F)(F)C(F)(F)C(F)(F)C(F)(F)C(F)(F)C(F)(F)F,outcome,[1],inactive
same,outcome,[2],inactive
same,outcome,[3],inactive
same,outcome,[4],inactive
same,outcome,[6],inactive
same,outcome,[7],inactive
same,outcome,[8],inactive
same,outcome,[9],inactive
CN(Cc1cnc2nc(N)nc(N)c2n1)c1ccc(C(=O)N[C@@H](CCC(=O)O)C(=O)O)cc1,outcome,[1],inactive
same,outcome,[2],inactive
same,outcome,[3],inactive
same,outcome,[6],inactive
same,outcome,[7],inactive
same,outcome,[8],inactive
same,outcome,[9],inactive
Cc1ccc(S(=O)(=O)O)cc1,outcome,[1],inactive
same,outcome,[2],inactive
same,outcome,[3],inactive
same,outcome,[4],inactive
same,outcome,[5],inactive
same,outcome,[9],inactive
C=COC(=O)C(C)(C)CCCCCC,outcome,[1],inactive
same,outcome,[2],inactive
same,outcome,[3],inactive
same,AC50,[4],130 µM (active)
same,outcome,[7],inactive
same,outcome,[8],inactive
same,outcome,[9],inactive
CCCCC(CC)C(=O)O (stereo not drawn),outcome,[1],inactive
same,outcome,[2],inactive
same,outcome,[3],inactive
same,outcome,[4],inactive
same,outcome,[5],inactive
same,outcome,[6],inactive
same,outcome,[7],inactive
same,outcome,[9],inactive
O=C(O)CCC(F)(F)C(F)(F)C(F)(F)C(F)(F)C(F)(F)C(F)(F)F,outcome,[1],inactive
same,outcome,[2],inactive
same,outcome,[3],inactive
same,outcome,[4],inactive
same,outcome,[5],inactive
same,outcome,[7],inactive
same,outcome,[8],inactive
same,outcome,[9],inactive
NCCN,outcome,[1],inactive
same,outcome,[2],inactive
same,outcome,[3],inactive
same,outcome,[4],inactive
same,outcome,[6],inactive
same,outcome,[7],inactive
same,outcome,[9],inactive
CCO[Si](C)(C)OCC,outcome,[1],inactive
same,outcome,[2],inactive
same,outcome,[3],inactive
same,outcome,[4],inactive
same,outcome,[5],inactive
same,outcome,[6],inactive
same,outcome,[8],inactive
same,outcome,[9],inactive
CCCCCCC(C)(C)C(=O)O,outcome,[1],inactive
same,outcome,[2],inactive
same,outcome,[3],inactive
same,AC50,[4],188 µM (active)
same,outcome,[5],inactive
same,AC50,[6],187 µM (active)
same,outcome,[8],inactive
same,AC50,[9],164 µM (active)
NC(C(F)(F)F)C(F)(F)F,outcome,[1],inactive
same,outcome,[2],inactive
same,outcome,[3],inactive
same,outcome,[4],inactive
same,outcome,[5],inactive
same,outcome,[7],inactive
same,outcome,[8],inactive
same,outcome,[9],inactive
CC(=O)Nc1ccc(O)cc1,outcome,[1],inactive
same,outcome,[2],inactive
same,outcome,[3],inactive
same,outcome,[6],inactive
same,outcome,[7],inactive
same,outcome,[8],inactive
CCCCCCCC(OC)OC,outcome,[1],inactive
same,outcome,[2],inactive
same,outcome,[3],inactive
same,outcome,[4],inactive
same,outcome,[6],inactive
same,outcome,[8],inactive
O=C(c1ccccc1)c1ccccc1,outcome,[1],inactive
same,outcome,[2],inactive
same,outcome,[3],inactive
same,outcome,[4],inactive
same,outcome,[7],inactive
same,outcome,[9],inactive
Cc1ccccc1OCC(=O)O,outcome,[1],inactive
same,outcome,[2],inactive
same,outcome,[3],inactive
same,outcome,[4],inactive
same,outcome,[5],inactive
same,outcome,[7],inactive
same,outcome,[8],inactive
NNC(=O)CCCCC(=O)NN,outcome,[1],inactive
same,outcome,[2],inactive
same,outcome,[3],inactive
same,outcome,[4],inactive
same,outcome,[5],inactive
same,outcome,[6],inactive
same,outcome,[7],inactive
same,outcome,[8],inactive
same,outcome,[9],inactive
